Screens: PubChem BioAssay, National Center for Advancing Translational Sciences (NCATS)
Compounds with a hit are over-represented: about 7.5% of the library has one in this group of screens.
Rab9 prom act = qHTS Assay for Rab9 Promoter Activators | Huh7 Rab9 promoter-luciferase reporter, luminescence, 24 h | Potency, µM (series often up to 9.22 µM), inactives show top-dose activation, negative = inhibition, usual class: activators | 320,000 tested, 2.8% active | AID 485297, 2010; note: % of control where 0% means no effect; nearly all actives have a fitted effect of over 60% in size
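Huh7 cells stably carrying a Rab9 promoter-luciferase reporter, 1500 cells per well in OP-MEM I with 10% FBS, treated with compound 24 hours at 37C. Luciferase activity read by luminescence after 10 minutes with Amplite reagent.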
KinaseGlo FLuc = Counterscreen for Luciferase (Kinase-Glo TM) Inhibition; Luciferin 4-monooxygenase (Photuris pensylvanica), Q27757; Kinase-Glo luciferase, ATP luminescence, 8 min; Potency, µM (series often up to 38.3 µM), for inactives: top-dose activity change, negative = inhibition, hits mostly inhibitors; 200,000 tested, 0.28% active; note: % is set by controls: 0 for no effect and ±100 for the full control effect; nearly all actives have a fitted effect of over 60% in size
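Luminescence was the read-out, taken after 8-minute incubation at ambient temperature. Luciferase turned over luciferin with 10 uM ATP in imidazole pH 7.2 buffer containing KCl, MgCl2, Tween 20 and BSA.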
ELG1 genotoxic = qHTS screen for small molecules that induce genotoxicity in human embryonic kidney (HEK293T) cells expressing luciferase-tagged ELG1. HEK293T ELG1-luciferase reporter, luminescence, 16 h. Potency, µM (doses to about 46 µM), for the others: at the highest dose activity change, positive = activation, usual class: activators. 330,000 tested, 1.3% active. AID 504466, 2011; note: % of control where 0% means no effect; nearly all actives have a fitted effect of over 60% in size
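Screening used a luciferase reporter fused to human ELG1 in HEK293T cells. Luminescence was read on a CCD plate imager after 16 hr exposure and 30 min ONE-Glo incubation.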
NPC1 promoter act = qHTS Assay for NPC1 Promoter Activators; 320,000 tested, 2.4% active; AID 485313, 2010; Potency, µM (highest dose often 9.22 µM), inactives show top-dose activation, actives largely listed as activators; Huh7 NPC1 promoter luciferase reporter, 24 h; note: % of control where 0% means no effect; nearly all actives have a fitted effect of over 60% in size
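Cells: Huh7 expressing luciferase under the NPC1 promoter, 1500/well. Seeded 2 h, compound added, incubated 24 h at 37 °C. Luciferase reagent, 10 min ambient, then luminescence.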
FLuc modulator = qHTS profiling assay for firefly luciferase inhibitor/activator using purifed enzyme and Km concentrations of substrates (counterscreen for miR-21 project); purified FLuc, Km substrates, luminescence inhibition; 360,000 tested, 6.9% active; Potency, µM (series often up to 57.5 µM), for the others: at the highest dose activity change, negative = inhibition, hits mostly inhibitors; Luciferin 4-monooxygenase (Photinus pyralis), P08659;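 note: plate controls were vehicle for no effect and reference inhibitor for full effect; nearly all actives have a fitted effect of over 55% in size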
Target sequence (P08659 whole entry, looked up): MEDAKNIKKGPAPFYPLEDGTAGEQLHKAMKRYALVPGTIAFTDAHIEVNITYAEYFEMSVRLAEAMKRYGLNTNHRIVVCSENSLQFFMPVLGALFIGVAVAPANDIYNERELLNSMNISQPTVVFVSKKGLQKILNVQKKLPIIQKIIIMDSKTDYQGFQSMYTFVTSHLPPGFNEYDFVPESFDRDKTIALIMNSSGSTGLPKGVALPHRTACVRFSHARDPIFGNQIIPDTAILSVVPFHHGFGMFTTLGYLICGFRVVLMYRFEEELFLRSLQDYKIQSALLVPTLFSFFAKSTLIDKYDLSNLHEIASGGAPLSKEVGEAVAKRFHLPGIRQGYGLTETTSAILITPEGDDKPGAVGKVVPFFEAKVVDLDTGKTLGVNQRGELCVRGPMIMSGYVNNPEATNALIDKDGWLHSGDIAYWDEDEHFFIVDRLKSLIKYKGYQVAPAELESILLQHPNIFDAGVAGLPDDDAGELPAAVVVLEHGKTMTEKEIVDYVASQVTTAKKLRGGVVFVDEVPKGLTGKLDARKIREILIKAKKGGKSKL
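Purified P. pyralis luciferase, 10 nM final, with Km-level 10 uM D-luciferin and 10 uM ATP in 50 mM Tris acetate pH 7.5, 10 mM Mg acetate, 0.01% Tween-20, 0.05% BSA; 6-point qHTS titration about 60 µM downward; luminescence read.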
SMN2 splice up = qHTS Assay for Enhancers of SMN2 Splice Variant Expression; HEK293 SMN2-luciferase splicing reporter, luminescence, 30-36 h; 210,000 tested, 2.8% active; Potency, µM (titrated, usually from 46.1 µM), without a hit: top-dose activity change, positive = activation, usual class: activators; AID 1458, 2008; note: % of control where 0% means no effect; nearly all actives have a fitted effect of over 55% in size
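qHTS luciferase splicing reporter: luminescence rises when SMN2 exon 7 is included in transfected HEK293 cells. Compound exposure lasted 30-36 h at 37C, with 4.5 mM final sodium butyrate as control, followed by a ONE-Glo read.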
The depositor's hits bear a star; [ ] = another dose, or the depositor's remark. Calls come from the whole dose curve; as a rule, active = well fitted curve in the direction sought with a large enough effect; inconclusive = small, poorly fitted or top-dose-only effect, or another doubt; inactive = no such curve, though single readings can be large; an effect the other way counts as inactive or inconclusive. Potency is the fitted concentration of half-maximal effect.

What do the screens show for `Cc1ccccc1C(=O)Nc1ccc(NC(=O)c2cccs2)cc1`?
FLuc modulator: inconclusive; SMN2 splice up: 3.5µM*

Results for COc1cccc(-c2cc(C(=O)Nc3ccc4c(c3)OCCO4)c3ccccc3n2)c1 ?
Rab9 prom act: -2%; KinaseGlo FLuc: 2%; ELG1 genotoxic: 0%; NPC1 promoter act: -3%; FLuc modulator: inconclusive; SMN2 splice up: -7%

Results for CCOc1cc(/C=C2/SC(=S)N(CC(=O)O)C2=O)ccc1OC(=O)c1cccs1 ?
Rab9 prom act: 10%; ELG1 genotoxic: -2%; NPC1 promoter act: 5%; FLuc modulator: 17µM*

How did CCC(C)n1c(/C=C/c2ccccc2)nc2ccccc21 (centres undefined) do in these assays?
Rab9 prom act: 3%; KinaseGlo FLuc: 1%; ELG1 genotoxic: 0%; NPC1 promoter act: -2%; FLuc modulator: 12µM*; SMN2 splice up: 13%

What do the screens show for `O=C(COc1ccc(Cl)cc1Br)NC1CC1`?
Rab9 prom act: 28%; ELG1 genotoxic: 10%; NPC1 promoter act: inconclusive; FLuc modulator: 13µM*

How did COc1ccc(-c2cc(C(=O)NC(C)C)no2)cc1 do in these assays?
Rab9 prom act: 1.1µM*; KinaseGlo FLuc: -3%; ELG1 genotoxic: 6.5µM*; NPC1 promoter act: 2.5µM*; FLuc modulator: 5.4µM*; SMN2 splice up: 13µM*

Results for CC(Nc1ccc(-c2nc(-c3cccnc3)no2)cc1[N+](=O)[O-])c1ccccc1 (centres undefined) ?
FLuc modulator: -1%

What do the screens show for `C=CCN1C(=O)/C(=C\C=C2\N(C)c3ccccc3C2(C)C)SC1=S`?
Rab9 prom act: -3%; KinaseGlo FLuc: -16%; ELG1 genotoxic: -1%; NPC1 promoter act: -3%; FLuc modulator: -3%; SMN2 splice up: -23%

What do the screens show for `CC(=C/c1ccco1)/C=N/N1CCN(c2ccccc2)CC1`?
Rab9 prom act: 1.8µM*; KinaseGlo FLuc: 10µM*; ELG1 genotoxic: inconclusive; NPC1 promoter act: 2.5µM*; FLuc modulator: 2.7µM*; SMN2 splice up: inconclusive

What do the screens show for `CCC(=NCc1ccco1)c1c(C(F)(F)F)[nH]n(-c2nc3ccccc3s2)c1=O`?
Rab9 prom act: inconclusive; KinaseGlo FLuc: -8%; ELG1 genotoxic: 9.2µM*; NPC1 promoter act: inconclusive; FLuc modulator: 7.6µM*; SMN2 splice up: 17%

Results for CC1S/C(=N/N=C/c2cccs2)NC1=O (centres undefined) ?
Rab9 prom act: 2%; ELG1 genotoxic: 14%; NPC1 promoter act: 0%; FLuc modulator: inconclusive

Results for C=Cc1ccc(CSc2nc(-c3ccccc3C)nc3c2Cc2c(CO)cnc(C)c2O3)cc1 ?
FLuc modulator: 0%

Results for Cc1nn(-c2ccccc2)c2c1cc1c(=O)n(C)c(=O)nc-1n2-c1cccc(Cl)c1 ?
FLuc modulator: 1%; SMN2 splice up: 6%

What do the screens show for `O=c1c2ccccc2nc2sc(Nc3cccc4ccccc34)nn12`?
FLuc modulator: 2%

How did Cc1nn(C)c(Cl)c1/C=N/OC(=O)c1ccccc1 do in these assays?
Rab9 prom act: -2%; KinaseGlo FLuc: -2%; ELG1 genotoxic: 1%; NPC1 promoter act: -3%; FLuc modulator: 12µM*; SMN2 splice up: 0%

How did CCOC(=O)[C@H]1[C@H]2COc3ccc(Cl)cc3[C@@H]2N2C(=O)[C@@H](C)NC(=O)[C@@]12C do in these assays?
ELG1 genotoxic: 4%

How did C=CCNC(=O)c1ccc(OC2CCN(S(=O)(=O)N(C)C)CC2)cc1 do in these assays?
Rab9 prom act: inconclusive; KinaseGlo FLuc: 1%; ELG1 genotoxic: 14%; NPC1 promoter act: 16%; FLuc modulator: 17µM*

How did COc1ccc2c(c1)CCC1C2CC[C@@]2(C)C1CC[C@@H]2NCCCCCCN1C(=O)CCC1=O (some centres undefined) do in these assays?
Rab9 prom act: -9%[46.1 µM]; NPC1 promoter act: -5%[46.1 µM]

How did Cc1cccc(NC(=O)CN2C(=O)N/C(=C\c3ccc(N4CCOCC4)cc3)C2=O)c1 do in these assays?
Rab9 prom act: inconclusive; KinaseGlo FLuc: 3%; ELG1 genotoxic: inconclusive; NPC1 promoter act: inconclusive; FLuc modulator: 3µM*; SMN2 splice up: 11µM*

What do the screens show for `COc1ccc(NC(=O)CN(c2ccccc2OC)S(C)(=O)=O)c(OC)c1`?
FLuc modulator: -3%; SMN2 splice up: 3%

What do the screens show for `COc1cc(/C=C2\C(=O)NN(c3ccccc3)C2=O)ccc1OCC(N)=O`?
Rab9 prom act: 1%; KinaseGlo FLuc: -2%; ELG1 genotoxic: 0%; NPC1 promoter act: -10%; FLuc modulator: 11µM*; SMN2 splice up: 6%

Results for CCN(C[C@H]1N[C@@](CC)(C(=O)OC)[C@H]2C(=O)N(C)C(=O)[C@@H]12)C(=O)c1ccccc1 ?
ELG1 genotoxic: -2%

What do the screens show for `O=C(N/N=C/c1ccccc1Cl)c1cccc(F)c1`?
Rab9 prom act: 2µM*; KinaseGlo FLuc: -26%; ELG1 genotoxic: inconclusive; NPC1 promoter act: 2.5µM*; FLuc modulator: 4.8µM*; SMN2 splice up: 22µM*

Results for Cc1nc2nc(Cc3ccccc3)[nH]n2c(=O)c1Cc1ccccc1 ?
Rab9 prom act: -4%; KinaseGlo FLuc: 1%; ELG1 genotoxic: 1%; NPC1 promoter act: -2%; FLuc modulator: -1%; SMN2 splice up: -8%

How did Cc1ccc(S(=O)(=O)N2CCC[C@H]2C(=O)Nc2ccc(F)cc2C)cc1 do in these assays?
ELG1 genotoxic: -9%

How did Cc1ccc(S(=O)(=O)Cc2cc(F)c([N+](=O)[O-])cc2[N+](=O)[O-])cc1 do in these assays?
Rab9 prom act: -31%; ELG1 genotoxic: -10%; NPC1 promoter act: -28%; FLuc modulator: -19%

How did C[C@@H]1COC(=O)[C@H](Cc2ccc(F)cc2)CC/C=C\C[C@@H](CC(=O)NCCO)C(=O)N1 do in these assays?
ELG1 genotoxic: 1%
